Rows were chosen to be rich in hits. Some 8.8% of all compounds tested hit in one or more screens of this group.
HPGD inh – blocks human HPGD enzyme activity. P15428. purified HPGD, NADH fluorescence kinetic, PGE2 substrate. Potency, µM, actives largely listed as inhibitors. 150,000 tested, 4.3% active. AID 894; active = well fitted inhibition curve with a large enough effect, not every such curve was filed as active; inconclusive = small, poorly fitted or top-dose-only effect, or another doubt; inactive = no such curve, though single readings can be large or run the other way
Target sequence (P15428 whole entry, looked up): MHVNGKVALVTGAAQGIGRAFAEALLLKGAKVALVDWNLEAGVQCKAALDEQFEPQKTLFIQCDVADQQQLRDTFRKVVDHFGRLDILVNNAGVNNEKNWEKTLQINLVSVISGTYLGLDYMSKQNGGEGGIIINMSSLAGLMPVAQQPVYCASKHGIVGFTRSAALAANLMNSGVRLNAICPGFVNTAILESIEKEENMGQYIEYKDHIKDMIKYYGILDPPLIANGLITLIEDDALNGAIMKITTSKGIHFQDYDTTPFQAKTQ
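20 nM HPGD preincubated 15 min at room temperature with compound in 50 mM Tris-HCl pH 8, 0.01% Tween 20. Started with 1 mM NAD+ and 30 uM prostaglandin E2; NADH fluorescence (360/450 nm) read 5 times over 30-s intervals, last minus first.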
HTT ATP protect – cytoprotection in Huntington HTT-Q103 PC12 cell model; PC12 HTT-Q103 induced, cytoprotection, ATP luminescence, 40 h; Potency, µM (doses to about 56.4 µM), hits mostly activators; 230,000 tested, 0.14% active; AID 1471; note: nearly all actives have a fitted effect of over 45% in size
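Stable PC12 Q103-GFP cells in serum-supplemented, phenol red-free DMEM; induction by tebufenozide at 100 nM final; compound dose series; cell viability quantified luminescently from ATP.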
HTT aggregate – reduces HttQ103-GFP aggregates in PC12 cells | PC12 HttQ103-GFP aggregates, Acumen cytometry, 40 h | Potency, µM (highest dose often 46.1 µM), hits mostly inhibitors | 220,000 tested, 1.1% active; note: nearly all actives have a fitted effect of over 60% in size
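Multiplexed with ATP-based cell death, this channel scores GFP aggregates in PC12 cells expressing inducible HTTex1-Q103-GFP. Induction used 100 nM tebufenozide; compounds were tested in concentration series.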
ALDH1A1 block – ALDH1A1 (human) enzyme inhibition; AID 1030; Potency, µM (top dose mostly 75.3 µM), usual class: inhibitors; 220,000 tested, 7.3% active; Purified ALDH1A1, NADH fluorescence, propionaldehyde substrate; active = well fitted inhibition curve with a large enough effect, not every such curve was filed as active; inconclusive = small, poorly fitted or top-dose-only effect, or another doubt; inactive = no such curve, though single readings can be large or run the other way
Lamin A splicing – modulators of lamin A splicing. HeLa LMNA splicing GFP/RFP minigene ratio, 48 h. Potency, µM (titrated, usually from 46.1 µM), usual class: inhibitors. 200,000 tested, 0.01% active. AID 1487; active = well fitted inhibition curve with a large enough effect in the signal ratio, with a control signal flat, not every such curve was filed as active; inconclusive = small, poorly fitted or top-dose-only effect, or effect the other way, or a change in a side signal; the % refers to the signal ratio
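S3 HeLa cells stably expressing lamin A-EGFP splicing minigene plus DsRed2, 600 cells/well, 48 h compound exposure at 37C. Laser-scanning cytometry; analysed as GFP (500-530 nm)/RFP (575-640 nm) total intensity ratio; 0.5% DMSO vehicle.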
Large screens that a line does not name were inactive. Unless noted, calls come from the whole dose curve; as a rule, active = well fitted curve in the direction sought with a large enough effect; inconclusive = small, poorly fitted or top-dose-only effect, or another doubt; inactive = no such curve, though single readings can be large; an effect the other way counts as inactive or inconclusive.

C/C(=N\N1C(=O)CSC1=S)c1ccc(Br)cc1	HTT ATP protect inconclusive, ALDH1A1 block 25µM, Lamin A splicing inconclusive (no result: HPGD inh)
CCCC(c1nnnn1Cc1ccco1)N1CCN(C2CCCC2)CC1 (stereo unspecified)	none
CCn1c(=O)cc(SCC(=O)N2CCCCC2)c2ccccc21	HPGD inh 7.9µM, HTT aggregate inconclusive, ALDH1A1 block 20µM, Lamin A splicing inconclusive
C/C(Cn1cnc([N+](=O)[O-])n1)=N\NC(=O)c1ccccc1O	none (no result: HPGD inh)
Oc1c(N=NC(=S)Nc2ccccc2F)c2ccccc2n1Cc1ccc(Cl)cc1	HTT aggregate inconclusive, ALDH1A1 block 10µM, Lamin A splicing inconclusive (no result: HPGD inh)
Nc1cnn([C@@H]2O[C@H](CO)[C@@H](O)[C@H]2O)c(=O)n1	HTT ATP protect inconclusive, ALDH1A1 block inconclusive (no result: HTT aggregate, Lamin A splicing)
Cc1ccc[n+](CC(=O)Nc2nc3ccccc3s2)c1	ALDH1A1 block 14µM (no result: HPGD inh, HTT ATP protect, HTT aggregate, Lamin A splicing)
Cc1ccc(-c2nc(N)s[n+]2-c2ccccc2)cc1	HPGD inh 2.2µM, ALDH1A1 block 7.1µM
C=CCn1nnc2sc3c(c2c1=O)CCC(C)C3 (stereo unspecified)	ALDH1A1 block 18µM
O=C1CCCN1CCCNC(=S)Nc1ccc(Nc2ccccc2)cc1	ALDH1A1 block 14µM (no result: HPGD inh, Lamin A splicing)
O=C(CSc1nccc(=O)[nH]1)NN(c1ccccc1)c1ccccc1	none (no result: HPGD inh, Lamin A splicing)
O=C(NC1CCCC1)c1cnc2n(c1=O)CCS2	HPGD inh 35.5µM, ALDH1A1 block inconclusive
COc1cccc(C(=O)NCC2CCCO2)c1 (stereo unspecified)	HPGD inh 8.9µM
CC(=O)N1CCC2(CC1)CN(C(=O)Nc1cccc(C#N)c1)C2	none (no result: HTT aggregate, Lamin A splicing)
COc1ccc(NC(=O)CC2SC(N)=NC2=O)c([N+](=O)[O-])c1 (stereo unspecified)	ALDH1A1 block 25µM (no result: HPGD inh, Lamin A splicing)
O=C1C=C(Nc2ccccc2)C(=O)c2ccccc21	HTT aggregate 11.2µM, ALDH1A1 block inconclusive, Lamin A splicing inconclusive (no result: HPGD inh)
CCCCCCN1C=C/C(=C\C=C(C#N)C#N)c2ccccc21	HTT aggregate inconclusive
COc1ccc(N=Cc2cc(Cc3ccccc3Cl)cc([N+](=O)[O-])c2O)cc1OC	HTT ATP protect 35.5µM, HTT aggregate 22.4µM, ALDH1A1 block 7.08µM (no result: HPGD inh, Lamin A splicing)
COc1ccc2nc(NC(=O)CSc3ccccc3)sc2c1	ALDH1A1 block 28µM, Lamin A splicing inconclusive
O=C1C(=O)N(CNc2cccnc2)c2ccccc21	HPGD inh 15.8µM
Cc1[nH][nH]c(=O)c1C(c1c(C)[nH][nH]c1=O)c1cn(Cc2cccc3ccccc23)c2ccccc12	ALDH1A1 block 0.32µM
COC(=O)c1cc(NCc2cccs2)ccc1N1CCOCC1	ALDH1A1 block 18µM
CCOc1cccc(C(=O)Nc2cccc(-c3nc4ncccc4o3)c2C)c1	HPGD inh inconclusive, ALDH1A1 block 17.8µM
O=c1c2c3nc4ccccc4nc3n(/N=C/c3ccco3)c2ncn1CCC1=CCCCC1	HTT aggregate inconclusive, ALDH1A1 block 25.1µM
Cc1cn(C)c(CC(=O)Nc2ccc(F)cc2Cl)c1C(=O)O	none (no result: HPGD inh, HTT ATP protect, HTT aggregate, ALDH1A1 block)
CC1(C)Cc2nc3sc4c(=O)[nH]cnc4c3cc2CS1	HPGD inh inconclusive, ALDH1A1 block 14.1µM
CC1CCc2sc(C(=O)N/N=C/c3ccc([N+](=O)[O-])cc3)cc2C1 (stereo unspecified)	none
O=C(O)C1CCCCC1C(=O)Nc1ccccc1Cl (stereo unspecified)	none
Cc1ccc(C(=O)Nc2cccc([N+](=O)[O-])c2)cc1S(=O)(=O)Nc1ccc(C(=O)O)cc1	ALDH1A1 block inconclusive (no result: HPGD inh, Lamin A splicing)
Cc1ccc2c(c1)N(C(=O)Nc1cccc3c1CCCC3)CCO2	none (no result: HPGD inh, HTT ATP protect, HTT aggregate, ALDH1A1 block)
C=C1/C(=C\C=C2/CCC[C@]3(C)[C@@H]([C@H](C)/C=C/[C@@H](O)C4CC4)CC[C@@H]23)C[C@@H](O)C[C@@H]1O	none (no result: HPGD inh, ALDH1A1 block, Lamin A splicing)
COc1ccc(Cl)cc1NC(=O)CCc1ccccc1	none
CCOC(=O)c1ccc(N2C(=O)CC(Sc3nnc(C)s3)C2=O)cc1 (stereo unspecified)	HPGD inh 28µM, ALDH1A1 block 1µM
CCOC(=O)C(Cc1ccc(OC)c([N+](=O)[O-])c1)NC(=O)CCC(=O)Nc1ccc(C)cc1 (stereo unspecified)	ALDH1A1 block 14.1µM (no result: HPGD inh)
O=C(O)c1ccc2cc(-c3ccc(O)c(C45CC6CC(CC(C6)C4)C5)c3)ccc2c1	HPGD inh inconclusive, ALDH1A1 block inconclusive (no result: HTT aggregate, Lamin A splicing)
Cc1ccccc1NS(=O)(=O)c1cc(C(=O)Nc2cccc([N+](=O)[O-])c2)ccc1C	HTT aggregate inconclusive, ALDH1A1 block 22µM, Lamin A splicing inconclusive

Screening data (PubChem BioAssay)
